Measurements taken from the supplement of paper PMC6607015.
Counter-ions that a name gives are not always drawn.

Tests used:
Conditions in all cases: compound concentration in added solution (µM; 5 µl added to 20 µl cells): 10; 18 h
[1] = test system: A431; test: LBPA endosome anti-LBPA integrated intensity (sum per cell), Z-score; higher = more LBPA staining
How it was run: (§1)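 Z-scores normalised in AcuityXpress are given for per-cell integrated LBPA or filipin intensity, measured whole-cell or within LBPA endosomes by MetaXpress segmentation. Cells (HeLa MZ or A431, 3,500 per well in 20 µl) were seeded onto 5 µl of 10 µM compound solution in duplicate 384-well imaging plates and fixed in 4% PFA after 18 h.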

[2] = test system: HeLa MZ; test: as above
How it was run: as §1

[3] = test system: A431; test: whole-cell filipin (free cholesterol) integrated intensity, Z-score; higher = more cholesterol staining
How it was run: as §1

[4] = test system: HeLa MZ; test: as above
How it was run: as §1

[5] = test system: A431; test: filipin (cholesterol) integrated intensity within LBPA endosomes, Z-score; higher = more cholesterol in LBPA endosomes
How it was run: as §1

[6] = test system: HeLa MZ; test: as above
How it was run: as §1

Row | Compound | LBPA endosome anti-LBPA integrated intensity (z-score) [1] | LBPA endosome anti-LBPA integrated intensity (z-score) [2] | whole-cell filipin (z-score) [3] | whole-cell filipin (z-score) [4] | filipin (z-score) [5] | filipin (z-score) [6]
1 | CN(C)CCCN1c2ccccc2Sc2ccc(C(F)(F)F)cc21 [Triflupromazine hydrochloride] | 3.06 | 1.61 | 0.711 | 0.675 | 2.23 | 2.87
2 | CCCCC[C@H](O)/C=C/[C@@H]1[C@@H](C/C=C\CCCC(=O)O)[C@@H](O)C[C@H]1O [Dinoprost trometamol] | -0.294 | -0.303 | -0.632 | -0.582 | -0.462 | -0.236
3 | CC[C@H](C)C(=O)O[C@H]1CCC=C2C=C[C@H](C)[C@H](CC[C@@H]3C[C@@H](O)CC(=O)O3)[C@H]21 [Mevastatin] | -1.03 | -2.17 | -1 | -0.345 | -0.746 | -0.0775
4 | NC(=O)OCC(O)COc1ccc(Cl)cc1 (centres undefined) [Chlorphensin carbamate] | -0.6 | -2.23 | -1.05 | -0.894 | -0.514 | -0.697
5 | CCCCC(O)c1ccccc1 (centres undefined) [Fenipentol] | -0.545 | -0.11 | -0.922 | -0.426 | -0.553 | -0.613
6 | COc1ccccc1OCC(O)COC(N)=O (centres undefined) [Methocarbamol] | -0.567 | -0.641 | -0.741 | -0.777 | -0.492 | -0.501
7 | C=C(CC)C(=O)c1ccc(OCC(=O)O)c(Cl)c1Cl [Ethacrynic acid] | -0.359 | -0.213 | -0.0585 | 0.416 | -0.423 | -0.312
8 | Nc1ccc(S(=O)(=O)c2ccc(N)cc2)cc1 [Dapsone] | -0.514 | -0.767 | -0.45 | -0.817 | -0.55 | -0.603
9 | CNCCc1ccccn1 [Betahistine mesylate] | -0.418 | -0.427 | -0.443 | -0.285 | -0.457 | -0.6
10 | CN1CCN(CCCN2c3ccccc3Sc3ccc(S(=O)(=O)N(C)C)cc32)CC1 [Thioproperazine dimesylate] | 2.72 | 1.97 | 0.546 | -0.109 | 2.28 | 2.33
11 | CC(=O)OCC1=C(C(=O)O)N2C(=O)[C@@H](NC(=O)Cc3cccs3)[C@H]2SC1 [Cephalothin sodium salt] | -0.468 | -0.884 | -0.46 | -0.115 | -0.456 | -0.652
12 | COc1ccc2c(c1)c(CC(=O)OCC(=O)O)c(C)n2C(=O)c1ccc(Cl)cc1 [Acemetacin] | -0.545 | -0.702 | -1.02 | -0.542 | -0.556 | -0.644
13 | Cc1cc(N)c2ccccc2[n+]1CCCCCCCCCC[n+]1c(C)cc(N)c2ccccc21 [Dequalinium dichloride] | -0.351 | 0.0986 | -0.943 | 1.23 | -0.599 | -0.485
14 | O=c1[nH]cnc2c1ncn2[C@H]1CC[C@@H](CO)O1 [Didanosine] | -0.649 | -1.14 | -1.2 | -0.832 | -0.585 | -0.693
15 | O=C1C(CC[S+]([O-])c2ccccc2)C(=O)N(c2ccccc2)N1c1ccccc1 (centres undefined) [Sulfinpyrazone] | -0.368 | 0.025 | 0.303 | -0.59 | -0.319 | -0.446
16 | Cc1ccsc1/C=C/C1=NCCCN1C [Morantel tartrate] | -0.53 | -0.0789 | -1.09 | -0.906 | -0.593 | -0.756
17 | CCN(CC)C(=O)N1CCN(C)CC1 [Diethylcarbamazine citrate] | -0.522 | -0.824 | -0.731 | -0.758 | -0.529 | -0.553
18 | N=C(N)NCCN1CCCCCCC1 [Guanethidine sulfate] | -0.647 | -1.05 | -0.871 | -0.0594 | -0.596 | -0.454
19 | CC(C[N+](C)(C)C)OC(N)=O (centres undefined) [Bethanechol chloride] | -0.55 | -0.64 | -0.316 | -0.111 | -0.415 | -0.495
20 | O=C(O)c1ccccc1C(=O)Nc1ccc(S(=O)(=O)Nc2nccs2)cc1 [Phthalylsulfathiazole] | -0.455 | -0.249 | -0.41 | -0.101 | -0.471 | -0.557

Row | Compound | LBPA endosome anti-LBPA integrated intensity (z-score) [1] | LBPA endosome anti-LBPA integrated intensity (z-score) [2] | whole-cell filipin (z-score) [3] | whole-cell filipin (z-score) [4] | filipin (z-score) [5] | filipin (z-score) [6]
21 | CC(C)NCC(O)c1ccc(NS(C)(=O)=O)cc1 (centres undefined) [Sotalol hydrochloride] | -0.295 | -0.419 | 0.181 | 0.261 | -0.181 | -0.219
22 | CC(=O)SCC(Cc1ccccc1)C(=O)NCC(=O)OCc1ccccc1 (centres undefined) [Racecadotril] | -0.747 | -1.18 | -0.139 | -0.415 | -0.589 | -0.468
23 | CC[C@]12CCCN3CCc4c(n(c5ccccc45)C(=O)C1)[C@@H]32 [Eburnamonine (-)] | -0.525 | -1.3 | -0.836 | -2.15 | -0.422 | -0.458
24 | COC1=CC(=O)C[C@@H](C)[C@]12Oc1c(Cl)c(OC)cc(OC)c1C2=O [Griseofulvin] | -0.41 | -0.867 | -0.73 | -1.73 | -0.468 | -0.516
25 | CN(C)C(=O)C(CCN1CCC(O)(c2ccc(Cl)cc2)CC1)(c1ccccc1)c1ccccc1 [Loperamide hydrochloride] | 2.04 | 1.35 | 0.703 | 1.87 | 3.45 | 3.57
26 | C[C@](N)(Cc1ccc(O)c(O)c1)C(=O)O [Methyldopa (L,-)] | -0.446 | -0.811 | -0.449 | 0.0391 | -0.366 | -0.319
27 | CC(=O)NC[C@H]1CN(c2ccc(N3CCOCC3)c(F)c2)C(=O)O1 [Linezolid] | -0.619 | -0.712 | -0.597 | -0.713 | -0.583 | -0.674
28 | CCCN[C@H]1CCc2nc(N)sc2C1 [Pramipexole] | -0.166 | 0.761 | 0.197 | 0.182 | -0.247 | -0.149
29 | O=c1n(CCCN2CCN(c3cccc(Cl)c3)CC2)nc2ccccn12 [Trazodone hydrochloride] | 0.505 | 2.35 | 0.713 | 1.12 | 0.872 | 1.04
30 | Cn1c(=O)c2c(ncn2CC(=O)O)n(C)c1=O [Acefylline] | -0.332 | 0.383 | -0.237 | -0.0327 | -0.446 | -0.485
31 | Cn1nnnc1SCC1=C(C(=O)O)N2C(=O)[C@@H](NC(=O)[C@H](O)c3ccccc3)[C@H]2SC1 [Cefamandole sodium salt] | -0.486 | -0.416 | -0.496 | 0.0398 | -0.431 | -0.551
32 | CN(C)CCC[C@@]1(c2ccc(F)cc2)OCc2cc(C#N)ccc21 [Escitalopram] | -0.359 | 1.34 | 0.0689 | 0.675 | -0.134 | 0.883
33 | CCN(Cc1ccncc1)C(=O)C(CO)c1ccccc1 (centres undefined) [Tropicamide] | -0.503 | -0.535 | -0.78 | -0.974 | -0.52 | -0.592
34 | CC(C)NCC(O)c1ccc(O)c(O)c1 (single isomer, unassigned; (-)) [(-)-Isoproterenol hydrochloride] | -0.173 | -0.052 | 0.672 | -0.415 | -0.458 | -0.467
35 | C=CC1=C(C(=O)O)N2C(=O)[C@@H](NC(=O)/C(=N\OCC(=O)O)c3csc(N)n3)[C@H]2SC1 [Cefixime] | -0.497 | -0.00426 | -0.828 | -0.585 | -0.573 | -0.64
36 | CCC(=O)O[C@@H](O[P@](=O)(CCCCc1ccccc1)CC(=O)N1C[C@H](C2CCCCC2)C[C@H]1C(=O)O)C(C)C [Fosinopril] | -0.177 | -0.153 | -0.025 | 0.0232 | -0.364 | -0.383
37 | O=C(Nc1cccc2c(=O)cc(-c3nnn[nH]3)oc12)c1ccc(OCCCCc2ccccc2)cc1 [Pranlukast] | -0.507 | -1.1 | -0.413 | -0.657 | -0.501 | -0.637
38 | Cc1ccnc(NS(=O)(=O)c2ccc(N)cc2)n1 [Sulfamerazine] | -0.529 | -1.13 | -0.353 | -0.0674 | -0.45 | -0.567
39 | CNCCC(Oc1ccc(C(F)(F)F)cc1)c1ccccc1 (centres undefined) [Fluoxetine hydrochloride] | 2.5 | 0.902 | 0.302 | -0.115 | 2.19 | 1.62
